In publication PMC7862700, “An all-to-all approach to the identification of sequence-specific readers for epigenetic DNA modifications on cytosine”:

Tests used:
Test in all cases: DAPPL (digital affinity profiling via proximity ligation, sequencing); 10 mM Tris-HCl pH 7.5, 50 mM NaCl, 1 mM DTT, 4% glycerol, room temperature, 30 min; GST-TFs on glutathione beads, 16-mer random dsDNA library, 0.1% formaldehyde crosslink after washing; high values mean tight binding
FLI1 = biological target: T1, FLI1 (Homo sapiens, UniProt Q01543 1-452); details: protein: recombinant; tags: N-terminal GST; dsDNA, one strand shown
T1 sequence: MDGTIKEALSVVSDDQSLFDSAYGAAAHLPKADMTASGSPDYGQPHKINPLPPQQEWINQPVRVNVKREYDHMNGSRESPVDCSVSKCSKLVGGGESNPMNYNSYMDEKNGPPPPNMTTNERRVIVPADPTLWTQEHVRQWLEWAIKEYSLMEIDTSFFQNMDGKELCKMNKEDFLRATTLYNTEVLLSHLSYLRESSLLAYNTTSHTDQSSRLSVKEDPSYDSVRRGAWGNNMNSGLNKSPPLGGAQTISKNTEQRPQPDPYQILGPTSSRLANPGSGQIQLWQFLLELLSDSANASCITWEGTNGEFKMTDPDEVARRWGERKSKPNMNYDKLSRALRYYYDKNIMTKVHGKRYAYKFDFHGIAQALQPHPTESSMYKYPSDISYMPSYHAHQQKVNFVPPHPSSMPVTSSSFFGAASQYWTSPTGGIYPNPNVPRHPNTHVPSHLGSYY
How it was run: (§1)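 Sequencing on an Illumina NextSeq500 followed washing, crosslinking with 0.1% formaldehyde, proximity ligation (BsaI/T4 ligase, 1 h, 37 °C) and PCR amplification of pools that had been incubated for 30 min at room temperature with 200 nmole of a random double-stranded 16-mer DNA library in Tris/NaCl/DTT/glycerol buffer. Each pool held DNA-barcoded human transcription factors, expressed in yeast as GST fusions and captured on glutathione beads, plus a tag-only sample. Binding signal is a hexamer's read frequency for a factor divided by its frequency in the tag-only sample.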

ELK1 = biological target: T2, ELK1 (Homo sapiens, UniProt P19419 1-428); details: protein: recombinant; tags: N-terminal GST; dsDNA, one strand shown
T2 sequence: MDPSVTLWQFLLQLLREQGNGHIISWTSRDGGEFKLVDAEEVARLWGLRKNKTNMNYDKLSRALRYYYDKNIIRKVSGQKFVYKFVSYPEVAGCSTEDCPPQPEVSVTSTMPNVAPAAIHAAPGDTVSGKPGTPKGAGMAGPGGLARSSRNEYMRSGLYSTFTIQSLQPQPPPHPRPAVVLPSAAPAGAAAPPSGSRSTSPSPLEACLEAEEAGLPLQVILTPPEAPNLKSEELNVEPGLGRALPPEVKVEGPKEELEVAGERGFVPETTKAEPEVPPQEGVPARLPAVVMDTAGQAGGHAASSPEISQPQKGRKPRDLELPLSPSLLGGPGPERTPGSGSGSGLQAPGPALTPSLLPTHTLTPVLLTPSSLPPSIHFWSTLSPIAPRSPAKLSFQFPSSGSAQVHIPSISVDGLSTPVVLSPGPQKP
How it was run: as §1

GABPA = biological target: T3, GABPA (Homo sapiens, UniProt Q06546 1-454); details: protein: recombinant; tags: N-terminal GST; dsDNA, one strand shown
T3 sequence: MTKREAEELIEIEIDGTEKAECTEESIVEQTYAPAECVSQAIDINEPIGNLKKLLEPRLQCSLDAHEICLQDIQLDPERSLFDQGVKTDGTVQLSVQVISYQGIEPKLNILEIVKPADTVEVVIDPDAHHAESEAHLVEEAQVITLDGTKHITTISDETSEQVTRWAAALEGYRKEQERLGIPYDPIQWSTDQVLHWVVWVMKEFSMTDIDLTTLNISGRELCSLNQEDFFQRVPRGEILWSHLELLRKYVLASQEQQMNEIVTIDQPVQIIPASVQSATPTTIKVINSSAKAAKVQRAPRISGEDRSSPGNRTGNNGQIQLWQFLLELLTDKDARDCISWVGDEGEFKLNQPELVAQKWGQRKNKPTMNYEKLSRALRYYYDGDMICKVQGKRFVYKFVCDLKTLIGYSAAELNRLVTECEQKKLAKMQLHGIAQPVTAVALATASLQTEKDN
How it was run: as §1

ERG = biological target: T4, ERG (Homo sapiens, UniProt P11308 1-479); details: protein: recombinant; tags: N-terminal GST; dsDNA, one strand shown
T4 sequence: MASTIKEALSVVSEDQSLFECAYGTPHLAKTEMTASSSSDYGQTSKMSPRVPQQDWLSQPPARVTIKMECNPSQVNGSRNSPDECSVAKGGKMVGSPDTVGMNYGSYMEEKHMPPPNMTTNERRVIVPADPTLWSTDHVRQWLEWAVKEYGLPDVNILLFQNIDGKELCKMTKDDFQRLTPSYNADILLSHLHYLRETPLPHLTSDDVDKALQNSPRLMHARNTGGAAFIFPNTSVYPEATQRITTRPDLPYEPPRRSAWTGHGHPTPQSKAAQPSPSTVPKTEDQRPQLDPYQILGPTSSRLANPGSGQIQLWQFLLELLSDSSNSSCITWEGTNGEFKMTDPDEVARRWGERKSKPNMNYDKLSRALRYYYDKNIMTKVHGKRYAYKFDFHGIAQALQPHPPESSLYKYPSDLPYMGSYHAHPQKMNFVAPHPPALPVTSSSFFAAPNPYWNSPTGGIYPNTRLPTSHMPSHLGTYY
How it was run: as §1

ELF1 = ELF1 (Homo sapiens, UniProt P32519 1-619); details: protein: recombinant; tags: N-terminal GST; dsDNA, one strand shown
ELF1, sequence (P32519 whole entry): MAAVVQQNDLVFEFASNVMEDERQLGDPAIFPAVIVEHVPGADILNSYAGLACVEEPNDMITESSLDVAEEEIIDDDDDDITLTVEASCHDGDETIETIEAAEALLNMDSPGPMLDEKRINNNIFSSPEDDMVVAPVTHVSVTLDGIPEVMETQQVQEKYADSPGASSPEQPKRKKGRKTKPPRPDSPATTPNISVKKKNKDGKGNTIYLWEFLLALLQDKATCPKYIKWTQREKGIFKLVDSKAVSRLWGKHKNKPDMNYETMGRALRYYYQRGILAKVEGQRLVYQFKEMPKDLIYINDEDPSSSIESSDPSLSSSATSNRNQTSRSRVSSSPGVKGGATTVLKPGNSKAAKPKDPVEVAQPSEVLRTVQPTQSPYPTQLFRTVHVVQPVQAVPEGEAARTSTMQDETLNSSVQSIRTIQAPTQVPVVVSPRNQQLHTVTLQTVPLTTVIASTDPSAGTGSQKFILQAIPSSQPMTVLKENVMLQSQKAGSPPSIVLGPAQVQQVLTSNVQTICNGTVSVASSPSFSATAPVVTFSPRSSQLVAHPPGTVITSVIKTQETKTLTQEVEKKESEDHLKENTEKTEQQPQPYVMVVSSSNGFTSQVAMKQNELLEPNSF
How it was run: as §1

EHF = biological target: T5, EHF (Homo sapiens, UniProt Q9NZC4 1-300); details: protein: recombinant; tags: N-terminal GST; dsDNA, one strand shown
T5 sequence: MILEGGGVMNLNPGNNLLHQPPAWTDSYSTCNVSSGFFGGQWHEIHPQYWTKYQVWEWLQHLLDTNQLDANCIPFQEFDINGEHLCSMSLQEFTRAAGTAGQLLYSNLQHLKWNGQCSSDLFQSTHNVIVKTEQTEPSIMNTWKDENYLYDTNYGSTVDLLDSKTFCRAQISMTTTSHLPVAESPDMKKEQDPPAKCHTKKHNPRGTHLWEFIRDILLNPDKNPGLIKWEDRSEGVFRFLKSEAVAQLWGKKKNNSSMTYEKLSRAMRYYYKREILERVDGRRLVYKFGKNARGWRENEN
How it was run: as §1

SPI1 = SPI1 (Homo sapiens, UniProt P17947 1-270); details: protein: recombinant; tags: N-terminal GST; dsDNA, one strand shown
How it was run: as §1

SPIB = SPIB (Homo sapiens, UniProt Q01892 1-262); details: protein: recombinant; tags: N-terminal GST; dsDNA, one strand shown
SPIB, sequence (Q01892 whole entry): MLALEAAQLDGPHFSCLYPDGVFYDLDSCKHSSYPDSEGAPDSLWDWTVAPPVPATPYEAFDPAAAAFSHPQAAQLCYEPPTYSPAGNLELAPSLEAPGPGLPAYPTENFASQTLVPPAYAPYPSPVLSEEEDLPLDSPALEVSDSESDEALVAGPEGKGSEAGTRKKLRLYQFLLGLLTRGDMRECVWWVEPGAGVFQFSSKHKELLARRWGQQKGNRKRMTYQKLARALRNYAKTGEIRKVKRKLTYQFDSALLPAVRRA
How it was run: as §1

ELK3 = biological target: T6, ELK3 (Homo sapiens, UniProt P41970 1-407); details: protein: recombinant; tags: N-terminal GST; dsDNA, one strand shown
T6 sequence: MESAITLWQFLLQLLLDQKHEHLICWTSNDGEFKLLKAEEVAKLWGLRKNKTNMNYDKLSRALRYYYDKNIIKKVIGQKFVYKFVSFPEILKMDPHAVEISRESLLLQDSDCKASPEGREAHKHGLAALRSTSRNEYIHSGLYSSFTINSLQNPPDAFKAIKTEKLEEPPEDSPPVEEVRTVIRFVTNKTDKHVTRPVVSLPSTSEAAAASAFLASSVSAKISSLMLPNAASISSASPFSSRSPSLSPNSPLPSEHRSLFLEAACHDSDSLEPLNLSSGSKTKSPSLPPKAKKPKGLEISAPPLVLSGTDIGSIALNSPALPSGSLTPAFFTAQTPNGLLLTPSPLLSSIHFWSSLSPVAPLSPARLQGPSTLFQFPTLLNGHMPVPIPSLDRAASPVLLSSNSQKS
How it was run: as §1

FEV = biological target: T7, FEV (Homo sapiens, UniProt Q99581 1-238); details: protein: recombinant; tags: N-terminal GST; dsDNA, one strand shown
T7 sequence: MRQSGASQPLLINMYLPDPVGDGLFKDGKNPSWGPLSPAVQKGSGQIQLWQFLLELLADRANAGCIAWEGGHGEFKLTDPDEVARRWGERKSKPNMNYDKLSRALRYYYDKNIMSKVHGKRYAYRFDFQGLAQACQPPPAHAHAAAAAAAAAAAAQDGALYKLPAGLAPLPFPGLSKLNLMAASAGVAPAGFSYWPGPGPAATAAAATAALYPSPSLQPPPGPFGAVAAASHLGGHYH
How it was run: as §1

ETV5 = ETV5 (Homo sapiens, UniProt P41161 1-510); details: protein: recombinant; tags: N-terminal GST; dsDNA, one strand shown
ETV5, sequence (P41161 whole entry): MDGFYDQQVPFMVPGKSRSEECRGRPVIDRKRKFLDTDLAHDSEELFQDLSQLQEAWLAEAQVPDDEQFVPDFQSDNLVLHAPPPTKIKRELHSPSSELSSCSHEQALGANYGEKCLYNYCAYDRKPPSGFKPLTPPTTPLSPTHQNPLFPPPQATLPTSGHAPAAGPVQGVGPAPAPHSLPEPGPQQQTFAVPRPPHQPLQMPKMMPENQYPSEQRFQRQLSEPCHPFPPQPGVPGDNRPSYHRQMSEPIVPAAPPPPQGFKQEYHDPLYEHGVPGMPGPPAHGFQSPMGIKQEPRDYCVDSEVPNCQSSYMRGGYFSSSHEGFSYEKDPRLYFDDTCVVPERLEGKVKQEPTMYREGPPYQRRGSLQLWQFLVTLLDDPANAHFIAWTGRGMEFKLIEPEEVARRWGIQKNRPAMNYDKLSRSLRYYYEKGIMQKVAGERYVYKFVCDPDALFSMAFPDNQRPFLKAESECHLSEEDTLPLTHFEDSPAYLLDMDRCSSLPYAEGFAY
How it was run: as §1

HSF1 = HSF1 (Homo sapiens, UniProt Q00613 1-529); details: protein: recombinant; tags: N-terminal GST; chain copies: 3; dsDNA, one strand shown
HSF1, sequence (Q00613 whole entry): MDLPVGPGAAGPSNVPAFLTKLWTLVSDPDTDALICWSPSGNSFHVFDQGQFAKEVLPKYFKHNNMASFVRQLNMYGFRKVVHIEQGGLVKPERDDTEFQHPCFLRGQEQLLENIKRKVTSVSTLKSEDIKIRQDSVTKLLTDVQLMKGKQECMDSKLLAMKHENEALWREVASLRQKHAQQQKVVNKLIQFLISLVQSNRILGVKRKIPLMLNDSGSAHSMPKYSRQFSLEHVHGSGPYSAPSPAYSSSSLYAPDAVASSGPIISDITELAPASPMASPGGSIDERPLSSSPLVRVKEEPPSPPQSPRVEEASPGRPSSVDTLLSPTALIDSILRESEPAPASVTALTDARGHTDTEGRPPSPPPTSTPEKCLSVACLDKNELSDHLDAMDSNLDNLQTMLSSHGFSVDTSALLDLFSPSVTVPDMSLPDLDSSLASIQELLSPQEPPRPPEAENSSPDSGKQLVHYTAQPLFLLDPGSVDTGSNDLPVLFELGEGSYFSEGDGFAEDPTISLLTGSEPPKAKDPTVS
How it was run: as §1

SPIC = biological target: T8, SPIC (Homo sapiens, UniProt Q8N5J4 1-248); details: protein: recombinant; tags: N-terminal GST; dsDNA, one strand shown
T8 sequence: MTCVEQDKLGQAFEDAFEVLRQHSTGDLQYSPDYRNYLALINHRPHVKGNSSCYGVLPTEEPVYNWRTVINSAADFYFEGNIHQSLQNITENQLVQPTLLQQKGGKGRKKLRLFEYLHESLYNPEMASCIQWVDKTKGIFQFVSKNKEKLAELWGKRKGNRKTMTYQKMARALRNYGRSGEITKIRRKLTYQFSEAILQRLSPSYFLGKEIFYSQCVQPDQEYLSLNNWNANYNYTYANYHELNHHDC
How it was run: as §1

ELF4 = ELF4 (Homo sapiens, UniProt Q99607 1-663); details: protein: recombinant; tags: N-terminal GST; dsDNA, one strand shown
ELF4, sequence (Q99607 whole entry): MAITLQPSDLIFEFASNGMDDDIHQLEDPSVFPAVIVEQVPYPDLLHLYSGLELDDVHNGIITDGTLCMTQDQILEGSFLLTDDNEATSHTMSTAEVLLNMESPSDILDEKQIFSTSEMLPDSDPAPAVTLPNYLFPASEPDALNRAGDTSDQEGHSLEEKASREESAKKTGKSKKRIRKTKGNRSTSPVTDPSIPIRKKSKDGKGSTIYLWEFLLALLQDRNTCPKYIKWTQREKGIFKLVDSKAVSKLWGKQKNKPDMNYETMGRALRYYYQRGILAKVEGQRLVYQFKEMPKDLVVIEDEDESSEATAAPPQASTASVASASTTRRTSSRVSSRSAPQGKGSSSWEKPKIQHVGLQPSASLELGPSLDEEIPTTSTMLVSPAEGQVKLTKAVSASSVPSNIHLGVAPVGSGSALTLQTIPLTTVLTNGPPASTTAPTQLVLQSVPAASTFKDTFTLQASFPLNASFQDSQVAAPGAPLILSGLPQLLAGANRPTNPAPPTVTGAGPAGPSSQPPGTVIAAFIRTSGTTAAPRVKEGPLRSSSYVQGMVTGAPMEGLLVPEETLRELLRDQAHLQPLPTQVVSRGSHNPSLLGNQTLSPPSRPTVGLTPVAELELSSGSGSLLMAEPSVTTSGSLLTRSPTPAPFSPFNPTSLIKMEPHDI
How it was run: as §1

ELK4 = biological target: T9, ELK4 (Homo sapiens, UniProt P28324-2 1-405); details: protein: recombinant; tags: N-terminal GST; dsDNA, one strand shown
T9 sequence: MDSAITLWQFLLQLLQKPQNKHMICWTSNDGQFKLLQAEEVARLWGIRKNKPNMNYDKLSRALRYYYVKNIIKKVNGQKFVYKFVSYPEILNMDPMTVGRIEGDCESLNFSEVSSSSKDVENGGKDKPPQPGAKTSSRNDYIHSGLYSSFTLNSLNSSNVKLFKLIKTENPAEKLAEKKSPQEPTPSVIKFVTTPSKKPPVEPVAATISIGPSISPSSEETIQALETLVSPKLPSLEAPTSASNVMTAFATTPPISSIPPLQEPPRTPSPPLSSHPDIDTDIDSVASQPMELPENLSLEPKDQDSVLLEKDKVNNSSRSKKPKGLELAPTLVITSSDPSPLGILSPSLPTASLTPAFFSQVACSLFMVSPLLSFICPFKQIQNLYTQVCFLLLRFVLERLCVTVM
How it was run: as §1

ETV2 = biological target: T10, ETV2 (Homo sapiens, UniProt O00321 1-342); details: protein: recombinant; tags: N-terminal GST; dsDNA, one strand shown
T10 sequence: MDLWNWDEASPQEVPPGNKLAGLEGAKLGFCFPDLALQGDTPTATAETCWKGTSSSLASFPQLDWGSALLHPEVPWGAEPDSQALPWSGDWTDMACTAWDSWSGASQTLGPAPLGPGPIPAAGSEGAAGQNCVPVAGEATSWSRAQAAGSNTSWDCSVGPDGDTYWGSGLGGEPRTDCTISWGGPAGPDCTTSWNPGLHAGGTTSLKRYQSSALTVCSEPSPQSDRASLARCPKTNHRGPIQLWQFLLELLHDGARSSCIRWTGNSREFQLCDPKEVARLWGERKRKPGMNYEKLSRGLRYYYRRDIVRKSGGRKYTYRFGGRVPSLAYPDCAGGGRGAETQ
How it was run: as §1

ELF3 = biological target: T11, ELF3 (Homo sapiens, UniProt P78545 1-371); details: protein: recombinant; tags: N-terminal GST; dsDNA, one strand shown
T11 sequence: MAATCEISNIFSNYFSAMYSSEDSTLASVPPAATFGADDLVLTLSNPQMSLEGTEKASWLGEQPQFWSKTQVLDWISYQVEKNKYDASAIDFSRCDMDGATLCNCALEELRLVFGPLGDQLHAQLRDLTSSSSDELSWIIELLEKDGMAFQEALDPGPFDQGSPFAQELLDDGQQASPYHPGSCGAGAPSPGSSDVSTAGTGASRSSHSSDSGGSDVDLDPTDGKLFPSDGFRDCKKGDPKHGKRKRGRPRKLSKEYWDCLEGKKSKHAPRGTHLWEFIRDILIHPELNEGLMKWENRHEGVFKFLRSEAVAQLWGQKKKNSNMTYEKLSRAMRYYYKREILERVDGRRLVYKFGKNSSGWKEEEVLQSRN
How it was run: as §1

CRX = CRX (Homo sapiens, UniProt O43186 1-299); details: protein: recombinant; tags: N-terminal GST; dsDNA, one strand shown
CRX, sequence (O43186 whole entry): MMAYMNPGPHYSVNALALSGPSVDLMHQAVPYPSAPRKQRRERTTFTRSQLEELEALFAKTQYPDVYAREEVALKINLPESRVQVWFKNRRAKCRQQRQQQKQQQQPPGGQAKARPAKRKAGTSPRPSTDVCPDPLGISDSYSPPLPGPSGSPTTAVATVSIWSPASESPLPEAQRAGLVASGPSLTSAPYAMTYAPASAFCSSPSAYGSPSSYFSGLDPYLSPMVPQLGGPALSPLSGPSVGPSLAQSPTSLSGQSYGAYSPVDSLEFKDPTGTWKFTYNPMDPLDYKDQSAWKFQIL
How it was run: as §1

ETV1 = ETV1 (Homo sapiens, UniProt P50549 1-477); details: protein: recombinant; tags: N-terminal GST; dsDNA, one strand shown
ETV1, sequence (P50549 whole entry): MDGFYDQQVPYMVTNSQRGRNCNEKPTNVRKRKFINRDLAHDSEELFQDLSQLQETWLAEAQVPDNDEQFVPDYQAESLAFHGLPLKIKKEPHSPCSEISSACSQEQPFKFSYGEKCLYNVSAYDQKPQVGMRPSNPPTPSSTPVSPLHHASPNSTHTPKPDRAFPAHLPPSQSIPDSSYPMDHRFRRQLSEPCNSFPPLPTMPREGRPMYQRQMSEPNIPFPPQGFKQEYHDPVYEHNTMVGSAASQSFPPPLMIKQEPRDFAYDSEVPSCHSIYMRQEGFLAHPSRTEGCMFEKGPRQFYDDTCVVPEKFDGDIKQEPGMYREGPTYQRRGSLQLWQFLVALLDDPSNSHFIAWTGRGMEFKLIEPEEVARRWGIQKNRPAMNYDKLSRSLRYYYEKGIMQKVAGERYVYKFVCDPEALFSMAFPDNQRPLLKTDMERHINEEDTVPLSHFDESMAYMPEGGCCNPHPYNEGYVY
How it was run: as §1

Sequence: CTGCAT
- binding signal (FLI1): 1.42 fold enrichment (6-mer frequency, TF over GST control)
- binding signal (ELK1): 1.51 fold enrichment (6-mer frequency, TF over GST control)
- binding signal (GABPA): 1.41 fold enrichment (6-mer frequency, TF over GST control)
- binding signal (ERG): 1.41 fold enrichment (6-mer frequency, TF over GST control)
- binding signal (ELF1): 1.47 fold enrichment (6-mer frequency, TF over GST control)
- binding signal (EHF): 1.47 fold enrichment (6-mer frequency, TF over GST control)
- binding signal (SPI1): 1.42 fold enrichment (6-mer frequency, TF over GST control)
- binding signal (SPIB): 1.65 fold enrichment (6-mer frequency, TF over GST control)
- binding signal (ELK3): 1.39 fold enrichment (6-mer frequency, TF over GST control)
- binding signal (FEV): 1.54 fold enrichment (6-mer frequency, TF over GST control)
- binding signal (ETV5): 1.46 fold enrichment (6-mer frequency, TF over GST control)
- binding signal (HSF1): 1.12 fold enrichment (6-mer frequency, TF over GST control)
- binding signal (SPIC): 1.32 fold enrichment (6-mer frequency, TF over GST control)
- binding signal (ELF4): 1.43 fold enrichment (6-mer frequency, TF over GST control)
- binding signal (ELK4): 1.39 fold enrichment (6-mer frequency, TF over GST control)
- binding signal (ETV2): 1.28 fold enrichment (6-mer frequency, TF over GST control)
- binding signal (ELF3): 1.4 fold enrichment (6-mer frequency, TF over GST control)
- binding signal (CRX): 1.12 fold enrichment (6-mer frequency, TF over GST control)
- binding signal (ETV1): 1.29 fold enrichment (6-mer frequency, TF over GST control)
